Test [1] has as its target human Endothelin Receptor Type B (ETB), EDNRB (gene 1910) (UniProt P24530). In words: NVS_GPCR_hETB: NovaScreen (NVS) G Protein-Coupled Receptor Assay for human Endothelin Receptor Type B (ETB) (AID 2283267). Put shortly: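 Filter-based scintillation readout of radioligand displacement, 4 h, using membranes from human astrocytoma cells. Actives from a 25 uM duplicate screen were retested in concentration-response (top 50 uM) relative to DMSO baseline.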

Test [2] deals with human Dopamine Receptor D2 (DRD2), DRD2 (gene 1813) (UniProt P14416). In words: NVS_GPCR_hDRD2s: NovaScreen (NVS) G Protein-Coupled Receptor Assay for human Dopamine Receptor D2 (DRD2) (AID 2283266). Put shortly:
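Test compound (25 uM, duplicate in the primary screen; concentration series at follow-up) competed with radioligand for human DRD2 in CHO-derived membrane protein. Filter-based scintillation counting was done 1.5 hours after dosing, with loss of signal analysed against DMSO.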

Test [3] addresses Beta-2 adrenergic receptor (Homo sapiens) (UniProt P07550). In words: NVS_GPCR_hAdrb2: NovaScreen (NVS) G Protein-Coupled Receptor Assay for human Adrenergic, Beta 2 Receptor (Adrb2) (AID 2283261). Put shortly: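 Compounds screened in duplicate at 25 uM, then actives in concentration series. Human beta-2 receptor from CHO material, cell-free; radioligand displacement after 1 h measured by filtration and scintillation against DMSO baseline.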

The target in test [4] is human Adrenergic, Beta 3 Receptor (Adrb3), ADRB3 (gene 155) (UniProt P13945). In words: NVS_GPCR_hAdrb3: NovaScreen (NVS) G Protein-Coupled Receptor Assay for human Adrenergic, Beta 3 Receptor (Adrb3) (AID 2283262). In a few lines:
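A cell-free filter binding assay read by scintillation counting, with displacement of a specific radioligand measured after 1 hour. The receptor source was SK-N-MC extracts (cells pretreated with isoproterenol and 8-bromo-cAMP). Compounds were first tested at 25 uM in duplicate and then in concentration series.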

The target of test [5] is human Dopamine Receptor D4.4 (DRD4.4), DRD4 (gene 1815) (UniProt P21917). In words: NVS_GPCR_hDRD4.4: NovaScreen (NVS) G Protein-Coupled Receptor Assay for human Dopamine Receptor D4.4 (DRD4.4) (AID 2283264). In a few lines:
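Filter-binding assay with a tritiated or iodinated ligand, cell-free receptor prepared from CHO, 1 hour. Loss of bound radioactivity versus DMSO; single 25 uM duplicate screen, then concentration-response for actives.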

Test [6] deals with human Adrenergic, Alpha 2A Receptor (Adra2A), ADRA2A (gene 150) (UniProt P08913). In words: NVS_GPCR_hAdra2A: NovaScreen (NVS) G Protein-Coupled Receptor Assay for human Adrenergic, Alpha 2A Receptor (Adra2A) (AID 2283257). On the procedure:
(§1) NVS_GPCR_hAdra2A is a biochemical, single-readout assay that uses extracted gene-proteins from HT29 in a cell-free assay. Measurements were taken 1 hour after chemical dosing in a 48-well plate.NVS_GPCR_hAdra2A is one of one assay component(s) measured or calculated from the NVS_GPCR_hAdra2A assay. It is designed to make measurements of radioligand binding, a form of binding reporter, as detected with scintillation counting signals by Filter-based radiodetection technology.Data from the assay component NVS_GPCR_hAdra2A was analyzed into 1 assay endpoint. This assay endpoint, NVS_GPCR_hAdra2A, was analyzed in the positive analysis fitting direction relative to DMSO as the negative control and baseline of activity. Using a type of binding reporter, loss-of-signal activity can be used to understand changes in the binding as they relate to the gene ADRA2A. Furthermore, this assay endpoint can be referred to as a primary readout, because the performed assay has only produced 1 assay endpoint. To generalize the intended target to other relatable targets, this assay endpoint is annotated to the gpcr intended target family, where the subfamily is rhodopsin-like receptor.
(§2) Binding assays used specific radioligands (tritiated, iodinated) with non-radioactive competitive displacement ligands in agonist or antagonist protocols (as indicated) and various reference compounds and inhibitors to titrate specific binding to receptors and transporters. Most enzyme assays (CYPs, kinases, phosphatases, proteases, HDACs) used recombinant protein and specific substrates (fluorescence mostly, some colorimetric and radioactive) and inhibitors, followed by a biochemical separation of substrate and product. All assays for the biochemical HTS were initially run in duplicate at a single concentration (10 uM for CYP450 assays and 25 uM for all others). […] Each assay was run with positive and negative controls, and concurrent controls on every plate. The follow-up (secondary) screen tested active chemical-pairs in concentration series, as well as a few additional assays not tested in the primary screen, some selected negative inactives, and several cases re-run in the concentration series for confirmatory purposes.

Test [7] addresses human Adrenergic, Alpha 2c Receptor (Adra2C), ADRA2C (gene 152) (UniProt P18825). In words: NVS_GPCR_hAdra2C: NovaScreen (NVS) G Protein-Coupled Receptor Assay for human Adrenergic, Alpha 2c Receptor (Adra2C) (AID 2283259). Here is the method:
as §1, with “NVS_GPCR_hAdra2C” for “NVS_GPCR_hAdra2A”, “SF9” for “HT29”, “96-well plate.NVS_GPCR_hAdra2C” for “48-well plate.NVS_GPCR_hAdra2A”, “NVS_GPCR_hAdra2C,” for “NVS_GPCR_hAdra2A,”, “ADRA2C.” for “ADRA2A.”
as §2

For test [8], the target named is Type-1 angiotensin II receptor (Homo sapiens) (UniProt P30556). In words: NVS_GPCR_hAT1: NovaScreen (NVS) G Protein-Coupled Receptor Assay for human Angiotensin II receptor type 1 (AT1) (AID 2283263). On the procedure:
(§3) NVS_GPCR_hAT1 is a biochemical, single-readout assay that uses extracted gene-proteins from KAN-TS in a tissue-based cell-free assay. Measurements were taken 3 hours after chemical dosing in a 48-well plate.NVS_GPCR_hAT1 is one of one assay component(s) measured or calculated from the NVS_GPCR_hAT1 assay. It is designed to make measurements of radioligand binding, a form of binding reporter, as detected with scintillation counting signals by Filter-based radiodetection technology.Data from the assay component NVS_GPCR_hAT1 was analyzed into 1 assay endpoint. This assay endpoint, NVS_GPCR_hAT1, was analyzed in the positive analysis fitting direction relative to DMSO as the negative control and baseline of activity. Using a type of binding reporter, loss-of-signal activity can be used to understand changes in the binding as they relate to the gene AGTR1. Furthermore, this assay endpoint can be referred to as a primary readout, because the performed assay has only produced 1 assay endpoint. To generalize the intended target to other relatable targets, this assay endpoint is annotated to the gpcr intended target family, where the subfamily is rhodopsin-like receptor.
Binding assays used specific radioligands (tritiated, iodinated) with non-radioactive competitive displacement ligands in agonist or antagonist protocols (as indicated) and various reference compounds and inhibitors to titrate specific binding to receptors and transporters. Most enzyme assays (CYPs, kinases, phosphatases, proteases, HDACs) used recombinant protein and specific substrates (fluorescence mostly, some colorimetric and radioactive) and inhibitors, followed by a biochemical separation of substrate and product. All assays for the biochemical HTS were initially run in duplicate at a single concentration (10 uM for CYP450 assays and 25 uM for all others). Assay-chemical combinations meeting a pre-defined threshold (e.g., 30% inhibition and other criteria defined below) were then run in singleton concentration-response format with maximum concentration of 20 uM for CYPs and 50 uM for all others. Each assay was run with positive and negative controls, and concurrent controls on every plate. The follow-up (secondary) screen tested active chemical-pairs in concentration series, as well as a few additional assays not tested in the primary screen, some selected negative inactives, and several cases re-run in the concentration series for confirmatory purposes.

Test [9] has as its target human Adrenergic, Beta 1 Receptor (Adrb1), ADRB1 (gene 153) (UniProt P08588). In words: NVS_GPCR_hAdrb1: NovaScreen (NVS) G Protein-Coupled Receptor Assay for human Adrenergic, Beta 1 Receptor (Adrb1) (AID 2283258). In a few lines: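 Membranes/protein extracted from human neuroepithelioma cells, radioligand competition binding read by filtration and scintillation 2 h post-dose. Single 25 uM duplicate screen, then concentration-response follow-up; DMSO as negative control.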

Test [10] deals with human Endothelin Receptor Type A (ETA), EDNRA (gene 1909) (UniProt P25101). In words: NVS_GPCR_hETA: NovaScreen (NVS) G Protein-Coupled Receptor Assay for human Endothelin Receptor Type A (ETA) (AID 2283265). Here is the method: as §3, with “NVS_GPCR_hETA” for “NVS_GPCR_hAT1”, “Human neuroblastoma cells (SH-SY5Y)” for “KAN-TS”, “a” for “a tissue-based”, “96-well plate.NVS_GPCR_hETA” for “48-well plate.NVS_GPCR_hAT1”, “NVS_GPCR_hETA,” for “NVS_GPCR_hAT1,”, “EDNRA.” for “AGTR1.”
Chain of human Endothelin Receptor Type A (ETA), EDNRA (gene 1909) (P25101 whole entry, looked up): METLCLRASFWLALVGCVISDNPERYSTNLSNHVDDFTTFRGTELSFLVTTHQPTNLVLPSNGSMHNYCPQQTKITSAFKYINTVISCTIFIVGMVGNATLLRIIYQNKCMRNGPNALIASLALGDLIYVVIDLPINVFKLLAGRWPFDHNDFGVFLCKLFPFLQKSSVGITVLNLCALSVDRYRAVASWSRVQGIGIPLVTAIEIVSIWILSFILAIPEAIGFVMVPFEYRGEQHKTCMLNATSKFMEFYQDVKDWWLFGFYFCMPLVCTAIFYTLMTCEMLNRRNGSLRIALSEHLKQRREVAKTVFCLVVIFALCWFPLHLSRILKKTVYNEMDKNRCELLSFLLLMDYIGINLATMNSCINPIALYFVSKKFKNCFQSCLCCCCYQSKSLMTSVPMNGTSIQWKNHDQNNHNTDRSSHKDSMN
Binding assays used specific radioligands (tritiated, iodinated) with non-radioactive competitive displacement ligands in agonist or antagonist protocols (as indicated) and various reference compounds and inhibitors to titrate specific binding to receptors and transporters. Most enzyme assays (CYPs, kinases, phosphatases, proteases, HDACs) used recombinant protein and specific substrates (fluorescence mostly, some colorimetric and radioactive) and inhibitors, followed by a biochemical separation of substrate and product. All assays for the biochemical HTS were initially run in duplicate at a single concentration (10 uM for CYP450 assays and 25 uM for all others). […]

Results filed as inconclusive are left out. Active and inactive are the calls of the source. The calls were made as follows: active = hit-call score of the fitted dose curve at least 0.9, where 1 is the maximum; inconclusive = response in the unintended direction; inactive = score below 0.9.

Broadly, the AC50 is the midpoint of the concentration-response curve, whichever way the signal moves.

Chain of Type-1 angiotensin II receptor (Homo sapiens) (P30556 whole entry, looked up): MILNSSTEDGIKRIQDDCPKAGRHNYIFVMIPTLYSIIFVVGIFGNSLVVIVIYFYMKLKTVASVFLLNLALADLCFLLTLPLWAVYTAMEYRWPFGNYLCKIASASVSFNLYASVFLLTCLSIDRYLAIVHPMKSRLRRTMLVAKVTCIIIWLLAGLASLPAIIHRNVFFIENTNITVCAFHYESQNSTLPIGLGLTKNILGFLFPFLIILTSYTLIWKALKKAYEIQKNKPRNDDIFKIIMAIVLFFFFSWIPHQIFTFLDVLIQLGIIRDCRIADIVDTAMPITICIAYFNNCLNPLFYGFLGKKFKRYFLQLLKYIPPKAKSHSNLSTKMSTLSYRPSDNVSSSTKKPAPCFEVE
Chain of human Dopamine Receptor D2 (DRD2), DRD2 (gene 1813) (P14416 whole entry, looked up): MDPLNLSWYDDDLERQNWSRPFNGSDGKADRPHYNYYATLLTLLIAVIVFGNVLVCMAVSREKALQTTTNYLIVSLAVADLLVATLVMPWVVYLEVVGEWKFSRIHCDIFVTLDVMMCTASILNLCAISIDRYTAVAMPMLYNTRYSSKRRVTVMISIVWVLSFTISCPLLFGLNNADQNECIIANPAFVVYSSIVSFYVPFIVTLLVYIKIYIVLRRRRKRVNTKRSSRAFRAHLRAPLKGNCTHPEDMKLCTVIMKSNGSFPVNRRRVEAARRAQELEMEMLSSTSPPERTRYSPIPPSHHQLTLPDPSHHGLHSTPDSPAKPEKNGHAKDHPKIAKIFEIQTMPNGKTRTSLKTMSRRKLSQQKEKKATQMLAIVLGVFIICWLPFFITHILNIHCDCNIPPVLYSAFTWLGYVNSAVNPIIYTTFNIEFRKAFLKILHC
Chain of human Dopamine Receptor D4.4 (DRD4.4), DRD4 (gene 1815) (P21917 whole entry, looked up): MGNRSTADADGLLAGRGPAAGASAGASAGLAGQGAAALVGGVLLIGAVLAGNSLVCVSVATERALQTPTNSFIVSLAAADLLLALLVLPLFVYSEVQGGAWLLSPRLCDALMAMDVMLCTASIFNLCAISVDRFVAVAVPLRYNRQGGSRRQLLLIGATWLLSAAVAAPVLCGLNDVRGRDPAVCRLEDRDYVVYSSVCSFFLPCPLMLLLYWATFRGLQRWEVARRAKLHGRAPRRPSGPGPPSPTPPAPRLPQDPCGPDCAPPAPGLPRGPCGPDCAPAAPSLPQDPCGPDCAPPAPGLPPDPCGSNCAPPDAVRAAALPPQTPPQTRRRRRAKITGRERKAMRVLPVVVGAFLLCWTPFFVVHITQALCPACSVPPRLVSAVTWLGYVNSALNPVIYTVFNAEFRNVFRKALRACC
Chain of human Adrenergic, Beta 3 Receptor (Adrb3), ADRB3 (gene 155) (P13945 whole entry, looked up): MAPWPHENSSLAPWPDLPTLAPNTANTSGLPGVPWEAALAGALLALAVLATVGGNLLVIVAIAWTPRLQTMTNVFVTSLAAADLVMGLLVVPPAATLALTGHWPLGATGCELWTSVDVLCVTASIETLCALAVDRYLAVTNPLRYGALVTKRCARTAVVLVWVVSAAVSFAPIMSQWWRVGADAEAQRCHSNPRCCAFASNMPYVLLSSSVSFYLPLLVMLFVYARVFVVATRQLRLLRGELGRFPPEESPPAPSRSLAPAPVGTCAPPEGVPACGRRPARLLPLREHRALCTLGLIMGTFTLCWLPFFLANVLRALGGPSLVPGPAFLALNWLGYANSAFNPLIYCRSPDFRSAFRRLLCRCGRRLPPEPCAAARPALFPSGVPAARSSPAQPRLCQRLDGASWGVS
Chain of Beta-2 adrenergic receptor (Homo sapiens) (P07550 whole entry, looked up): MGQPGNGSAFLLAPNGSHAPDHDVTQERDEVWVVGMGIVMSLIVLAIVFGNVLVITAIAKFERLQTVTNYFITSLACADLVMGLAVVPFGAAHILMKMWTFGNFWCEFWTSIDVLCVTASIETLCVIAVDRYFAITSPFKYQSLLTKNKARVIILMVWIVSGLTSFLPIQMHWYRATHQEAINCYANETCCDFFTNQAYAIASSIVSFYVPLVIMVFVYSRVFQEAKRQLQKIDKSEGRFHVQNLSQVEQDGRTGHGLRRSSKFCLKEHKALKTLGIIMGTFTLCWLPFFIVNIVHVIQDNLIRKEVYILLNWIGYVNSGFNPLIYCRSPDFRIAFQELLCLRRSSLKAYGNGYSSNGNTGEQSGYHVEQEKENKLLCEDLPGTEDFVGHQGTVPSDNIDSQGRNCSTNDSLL
Chain of human Adrenergic, Beta 1 Receptor (Adrb1), ADRB1 (gene 153) (P08588 whole entry, looked up): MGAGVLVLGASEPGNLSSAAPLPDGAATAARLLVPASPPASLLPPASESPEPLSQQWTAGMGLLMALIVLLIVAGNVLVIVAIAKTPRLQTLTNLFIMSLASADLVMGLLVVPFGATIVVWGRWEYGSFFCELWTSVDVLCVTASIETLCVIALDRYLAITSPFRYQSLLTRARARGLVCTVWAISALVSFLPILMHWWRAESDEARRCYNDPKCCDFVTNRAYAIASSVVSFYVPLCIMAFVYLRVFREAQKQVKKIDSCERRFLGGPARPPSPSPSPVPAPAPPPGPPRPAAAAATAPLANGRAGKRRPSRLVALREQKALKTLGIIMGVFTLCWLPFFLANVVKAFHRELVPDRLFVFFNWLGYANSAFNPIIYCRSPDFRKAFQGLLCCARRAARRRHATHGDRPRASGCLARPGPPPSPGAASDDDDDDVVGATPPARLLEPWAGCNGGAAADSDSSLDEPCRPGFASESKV
Chain of human Endothelin Receptor Type B (ETB), EDNRB (gene 1910) (P24530 whole entry, looked up): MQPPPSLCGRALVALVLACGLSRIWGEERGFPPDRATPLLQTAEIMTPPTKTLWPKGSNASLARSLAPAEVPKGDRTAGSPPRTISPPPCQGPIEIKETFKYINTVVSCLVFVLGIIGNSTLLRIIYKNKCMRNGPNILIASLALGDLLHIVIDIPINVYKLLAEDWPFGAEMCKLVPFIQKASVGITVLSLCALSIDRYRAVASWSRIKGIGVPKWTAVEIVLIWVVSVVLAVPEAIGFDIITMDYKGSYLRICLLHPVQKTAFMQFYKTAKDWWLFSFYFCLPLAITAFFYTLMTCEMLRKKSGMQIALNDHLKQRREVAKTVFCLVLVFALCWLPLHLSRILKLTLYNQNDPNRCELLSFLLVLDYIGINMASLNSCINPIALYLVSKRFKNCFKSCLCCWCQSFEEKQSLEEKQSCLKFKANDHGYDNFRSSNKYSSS
Chain of human Adrenergic, Alpha 2c Receptor (Adra2C), ADRA2C (gene 152) (P18825 whole entry, looked up): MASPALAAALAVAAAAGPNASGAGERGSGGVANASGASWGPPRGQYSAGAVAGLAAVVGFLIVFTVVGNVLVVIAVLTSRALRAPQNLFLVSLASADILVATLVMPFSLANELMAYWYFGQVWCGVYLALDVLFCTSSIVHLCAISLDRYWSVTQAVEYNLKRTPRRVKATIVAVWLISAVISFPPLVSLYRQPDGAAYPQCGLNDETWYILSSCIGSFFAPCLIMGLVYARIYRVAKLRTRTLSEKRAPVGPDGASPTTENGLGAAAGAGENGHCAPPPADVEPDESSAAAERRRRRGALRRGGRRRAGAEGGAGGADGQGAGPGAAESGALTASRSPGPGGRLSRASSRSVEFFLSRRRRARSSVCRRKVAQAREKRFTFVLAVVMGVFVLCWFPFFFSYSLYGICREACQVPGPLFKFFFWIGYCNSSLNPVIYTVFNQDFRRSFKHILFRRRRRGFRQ
Chain of human Adrenergic, Alpha 2A Receptor (Adra2A), ADRA2A (gene 150) (P08913 whole entry, looked up): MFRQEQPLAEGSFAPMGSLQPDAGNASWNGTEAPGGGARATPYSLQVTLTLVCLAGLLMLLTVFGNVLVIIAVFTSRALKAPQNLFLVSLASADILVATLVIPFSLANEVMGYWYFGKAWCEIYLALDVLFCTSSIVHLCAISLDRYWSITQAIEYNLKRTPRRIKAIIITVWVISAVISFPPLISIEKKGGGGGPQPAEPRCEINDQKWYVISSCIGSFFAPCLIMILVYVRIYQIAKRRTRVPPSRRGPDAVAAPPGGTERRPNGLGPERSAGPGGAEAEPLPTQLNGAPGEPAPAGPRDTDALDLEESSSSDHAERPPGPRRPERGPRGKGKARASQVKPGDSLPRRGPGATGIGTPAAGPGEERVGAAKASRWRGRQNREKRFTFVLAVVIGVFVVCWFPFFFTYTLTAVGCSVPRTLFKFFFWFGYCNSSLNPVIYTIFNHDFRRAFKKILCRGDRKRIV

Turning to `NCCOCCOCCN`, the result in test [1] was inactive.
As for `Cc1c(C)c2c(c(C)c1O)CCC(C)(COc1ccc(CC3SC(=O)NC3=O)cc1)O2` (stereo unspecified), the result in [2] was inactive.
As to `CN(C)C(=O)NC1(c2ccccc2)CCN(CC[C@@]2(c3ccc(F)c(F)c3)CN(C(=O)c3ccccc3)CCO2)CC1`, the call in test [2] was inactive.
As for `COC(=O)[C@H]1[C@H]2C[C@@H]3c4[nH]c5cc(OC)ccc5c4CCN3C[C@H]2C[C@@H](OC(=O)c2cc(OC)c(OC)c(OC)c2)[C@@H]1OC`, in test [3], the concentration at half-maximal activity (AC50) was 12.1 µM (active).
As to `Cc1cc(SC2=C(O)C[C@@](CCc3ccc(N)cc3)(C(C)C)OC2=O)c(C(C)(C)C)cc1CO`, the outcome in [2] was inactive.
Consider `Cn1cnc2c1c(=O)[nH]c(=O)n2C`, for which the result in test [4] was inactive.
For `CN(C)C(=O)NC1(c2ccccc2)CCN(CCC[C@]2(c3ccc(Cl)c(Cl)c3)CCCN(C(=O)c3ccccc3)C2)CC1`, the molecule was classed as inactive in test [4]. The AC50 in test [5] was 6.25 µM (active); in test [2], 4 µM (active).
As to `CCc1nc(N)nc(N)c1-c1ccc(Cl)cc1`, the AC50 in [6] was 4.81 µM (active); in test [5] it was 5.9 µM (active). Besides, the result in test [3] was inactive.
`CCCCCCCCCC[N+](C)(C)[O-]`: in test [4], the molecule was called inactive.
With `CCCCc1nc2cccnc2n1Cc1ccc(-c2ccccc2-c2nnn[nH]2)cc1`, in test [7], the call was inactive. Besides, the half-maximal activity concentration (AC50) in test [8] was 0.0191 µM (active).
With `CCC(C)N(C)C(=O)c1cc2ccccc2c(-c2ccccc2Cl)n1` (stereo unspecified), the AC50 in test [8] was 15.9 µM (active).
With `CCCCC(CC)COC(=O)CCCCCCCC(=O)OCC(CC)CCCC` (stereo unspecified), the molecule was called inactive in [9].
Take `CCc1cc(C2=C(C(=O)O)N(c3ccccc3C(F)(F)F)S(=O)(=O)c3ccccc32)cc2c1OCO2`: the values for the AC50 in [8], in [10] and in test [1] were 16.2 µM (active), 0.0451 µM (active) and 0.442 µM (active), respectively.
In the case of `CCCCCCCCCCCCCCOS(=O)(=O)O`, the AC50 is 5.22 µM (active) in test [9]; 2.99 µM (active) in test [7]; 15.4 µM (active) in [3]; 13.3 µM (active) in [5]; 15.1 µM (active) in test [2]. Further, the result in test [8] was inactive.
